The first experiment has as its system Fibrinogen (Alexa647-labelled). Briefly: fibrinogen binders on compound microarrays, profiling panel, artefact control for SMM control-protein annotation, biochemical, small-molecule microarray, 635/667 nm fluorescence (AID 1131).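 Also: z-score merges 667 nm fluorescence with per-spot signal-to-noise over triplicate slides.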 The settings on record: fibrinogen-A647 binding fluorescence, higher = more signal.
Molecule `COCCOC(=O)N1C(=O)[C@@]2(c3cc(C#CCCO)ccc31)[C@H](c1ccc(OCCO)cc1)N1[C@H](c3ccccc3)[C@H](c3ccccc3)OC(=O)[C@H]1[C@@H]2C(=O)N1CCCCCCC1` returned a composite z-score of 0.726. The molecule `COc1ccc([Si](C)(C)[C@@H]2[C@@H](CC(=O)N(CCO)Cc3ccccc3)O[C@]3(C(=O)N(Cc4ccc(N5C(=O)c6cccc7cccc5c67)cc4)c4ccccc43)[C@H]2C)cc1` displayed a composite z-score of 0.674.

The molecule `CCOC(=O)C1=CC[C@@H](c2ccc(OC)cc2)N(S(=O)(=O)c2ccc(C)cc2)[C@H]1CC` registered a composite z-score of 0.993. For the molecule `CN1C(=O)C2C(C1=O)C1C=C(c3ccc(CO)cc3)C2C(C2CC2)N1C` (configuration not stated), the composite z-score was -0.578.

`C=C(CCCC)C(=O)CC[C@@H](OC(=O)c1ccccc1-c1ccccc1C(=O)O)c1ccccc1OCCO` showed a composite z-score of 0.017. On the same count and under the same terms, as for `C=C1C(=O)C=C2CN(C(=O)c3ccccc3)[C@@](Cc3ccc(OC)cc3)(C(=O)OC)[C@@H]12`, the figure is 1.02. The molecule `COC(=O)[C@@]1(Cc2ccc(F)cc2)[C@H]2c3cc(C(=O)N4CCCC4)n(CCc4ccccn4)c3C[C@H]2CN1C(=O)c1ccccc1` gave a composite z-score of 0.97.

The target of the next experiment is Follistatin (Homo sapiens) (UniProt P19883). Briefly: follistatin binders on small-molecule microarrays, primary screen, biochemical, small-molecule microarray, 635/667 nm fluorescence (AID 1132). The settings on record: FST binding, 635 nm fluorescence, higher = more signal.
Follistatin (Homo sapiens), sequence (P19883 whole entry, looked up): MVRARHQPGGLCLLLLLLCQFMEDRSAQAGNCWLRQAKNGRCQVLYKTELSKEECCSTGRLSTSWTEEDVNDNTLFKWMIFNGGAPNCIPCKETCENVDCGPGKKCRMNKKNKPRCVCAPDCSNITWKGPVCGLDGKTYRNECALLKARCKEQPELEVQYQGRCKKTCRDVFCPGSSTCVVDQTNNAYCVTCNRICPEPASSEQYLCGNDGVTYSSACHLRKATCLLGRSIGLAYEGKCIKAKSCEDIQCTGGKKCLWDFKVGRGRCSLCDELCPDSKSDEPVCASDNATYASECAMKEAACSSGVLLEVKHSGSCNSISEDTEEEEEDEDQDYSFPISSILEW
For the molecule `C=CCOC(=O)[C@H]1[C@@H]2C(=O)O[C@@H](c3ccccc3)[C@@H](c3ccccc3)N2[C@@H](c2ccc(OCCOC(=O)[C@H]3C[C@H]4C(=O)N[C@@H](CC(C)C)C(=O)N4[C@H]3c3ccc(O)cc3)cc2)[C@]12C(=O)Nc1ccccc12`, the composite z-score is 1.36. Take `CCOC(=O)C1=C[C@@H](C(C)(C)C)N(S(=O)(=O)c2ccc(C)cc2)[C@H]1c1ccc(C#N)cc1`: the composite z-score is 0.599.

For the molecule `C=CCOC(=O)[C@@H]1[C@H]2C(=O)O[C@H](c3ccccc3)[C@H](c3ccccc3)N2[C@H](c2ccc(OCCOC(=O)[C@H]3C[C@H]4C(=O)N[C@@H](CCCCN(C)C)C(=O)N4[C@H]3c3ccc(O)cc3)cc2)[C@@]12C(=O)Nc1ccc(I)cc12`, the composite z-score is 1.4.

`COC(=O)[C@H](Cc1ccc(O)cc1)N[C@@H](/C=C/C1CC1)[C@H](O)Cc1ccccc1` displayed a composite z-score of 0.156. On the same count and under the same terms, under `O=C(NCC(O)CO)C1N=C(c2ccc(OCCCO)cc2)N(c2ccccc2)O1` (configuration not stated) stands 1.38. Still for that read-out and setting: as for `CCCc1cc2c(n1CCc1ccc(Cl)cc1)C(C)C1CN(C(=O)c3ccccc3)C(C)(C(=O)OC)C21` (configuration not stated), the figure is 0.114. Consider `CC(C)(C)OC(=O)CC[C@]1(C(=O)NCC(O)CO)N=C(c2ccc(OCCCO)cc2)O[C@H]1c1ccccc1N=[N+]=[N-]` (some centres not stated), for which the composite z-score turned out to be 1.38. `COc1ccc([Si](C)(C)[C@H]2[C@H](CC(=O)N3CCC[C@H]3CO)O[C@@]3(C(=O)N(Cc4ccc(N5CCCCC5=O)cc4)c4ccccc43)[C@@H]2C)cc1`: the composite z-score was 1.27. Still for that read-out and setting: as for `CN1C(=O)[C@@H]2[C@@H](CC(COc3ccccc3)=C3[C@@H](CCc4ccccc4)OB(O)C[C@@H]32)C1=O`, the figure is 0.127; as for `CC(C)(C)N1CC=CC23O[C@@H]4C=CCCOC(=O)C4[C@H]2C(=O)N(CCCCCCO)[C@@H]3C1=O` (some centres not stated), -0.327; as for `O=C1C=C(c2ccccc2)C(=O)C2=C1CC([C@H]1Oc3ccccc3S(=O)(=O)N3CCC[C@@H]13)=CC2`, 0.316. Same read-out and setting: under `O=C(NCc1ccc(F)cc1)[C@H]1C[C@H]2C(=O)N3CCC[C@H]3C(=O)N2[C@H]1c1ccc(O)cc1` stands 0.699; under `CC(=O)c1ccc(C(O)C2C=CC3C(=O)N(c4ccccc4)C(=O)C3N2Nc2ccc(C(C)C)cc2)cc1` (configuration not stated), 1.13; under `CCCCC(O)C1C=CC2C(=O)N(c3ccccc3)C(=O)C2N1Nc1ccc([N+](=O)[O-])cc1` (configuration not stated), 0.825. Regarding `O=C1[C@@H]2[C@@H](CC(COc3ccccc3)=C([C@H](O)CCc3ccccc3)[C@@H]2CO)C(=O)N1Cc1ccccc1`, the composite z-score worked out at 0.561. As to `COC(=O)[C@@]1(Cc2ccc(F)cc2)[C@H]2c3cc(C(=O)N(C)C)n(C)c3C[C@H]2CN1C(=O)c1ccccc1`, the composite z-score is -0.524. `C[N+](C)(C)CCCC[C@@H]1NC(=O)[C@H]2C[C@@H](C(=O)NCCCCCNC(=O)CS)[C@@H](c3cccc(OCCO)c3)N2C1=O`: the composite z-score was determined as 0.78.

As to `COC(=O)C[C@H]1O[C@@]2(C[C@@H]1[Si](C)(C)C)C(=O)N(C)c1ccccc12`, the composite z-score amounted to 0.501. Molecule `C=CCOC(=O)[C@H]1[C@@H]2C(=O)O[C@@H](c3ccccc3)[C@@H](c3ccccc3)N2[C@@H](c2ccc(OCCOC(=O)[C@@H]3C[C@@H]4C(=O)N[C@@H](CCCC[N+](C)(C)C)C(=O)N4[C@@H]3c3ccc(O)cc3)cc2)[C@]12C(=O)Nc1ccc(I)cc12` yielded a composite z-score of 1.32. `C=CC[C@@]1(C(=O)OC)N=C(c2ccc(OCCCO)cc2)O[C@@H]1c1ccccc1N=[N+]=[N-]`: the composite z-score worked out at 1.41. Same read-out and setting: as for `C=CC[C@@]1(C(=O)N(C)C)N=C(c2ccc(OCCCO)cc2)O[C@@H]1c1ccccc1CN=[N+]=[N-]`, the figure is 1.36; as for `CCCCCC1=C2CNC(CC(C)C)(C(=O)OC)C=C2C(C)C1=O` (configuration not stated), -0.127. `COc1ccc(C(O)C2C=CC3C(=O)NC(=O)C3N2Nc2ccc(Cl)cc2Cl)c2ccccc12` (configuration not stated) came in with a composite z-score of 0.797.

In the case of `CCOC(=O)C[C@H]1[C@H](OC(=O)Cc2ccc3c(c2)OCO3)[C@@H](NC(=O)c2ccc3ccccc3n2)c2cc(OCCCO)ccc2N1C(=O)Cc1ccc(OC)cc1`, the composite z-score is 0.72.

For `CCCCC(O)C1C=CC2C(=O)N(c3ccccc3)C(=O)C2N1Nc1ccccc1` (configuration not stated), the composite z-score is -0.0278. With `COc1ccc([Si](C)(C)[C@@H]2[C@@H](CC(=O)N3CCC[C@H]3CO)O[C@]3(C(=O)N(Cc4ccc(N5CCOC5=O)cc4)c4ccccc43)[C@H]2C)cc1`, the composite z-score was determined as 0.441. `CC(C)NC(=O)[C@@]1(c2ccc([N+](=O)[O-])cc2)CC(=O)N(CC23CC4CC(CC(C4)C2)C3)[C@@H]1c1ccc(CO)cc1`: the composite z-score was determined as 1.35. Regarding `C=C(CCCC)/C(=C/C[C@H](OC(C)=O)c1cccc(OCCO)c1)c1cnc2ccccc2c1`, the composite z-score worked out at 0.389.

Molecule `COCCOC(=O)N1C(=O)[C@@]2(c3cc(C#CCCO)ccc31)[C@H](c1ccc(OCCO)cc1)N1[C@H](c3ccccc3)[C@H](c3ccccc3)OC(=O)[C@H]1[C@@H]2C(=O)N1CCCCCCC1` showed a composite z-score of 1.46. Still for that read-out and setting: as for `COc1ccc([Si](C)(C)[C@@H]2[C@@H](CC(=O)N(CCO)Cc3ccccc3)O[C@]3(C(=O)N(Cc4ccc(N5C(=O)c6cccc7cccc5c67)cc4)c4ccccc43)[C@H]2C)cc1`, the figure is 0.552. `CCOC(=O)C1=CC[C@@H](c2ccc(OC)cc2)N(S(=O)(=O)c2ccc(C)cc2)[C@H]1CC` gave a composite z-score of 0.995. The molecule `CN1C(=O)C2C(C1=O)C1C=C(c3ccc(CO)cc3)C2C(C2CC2)N1C` (configuration not stated) came in with a composite z-score of -0.17. Turning to `C=C(CCCC)C(=O)CC[C@@H](OC(=O)c1ccccc1-c1ccccc1C(=O)O)c1ccccc1OCCO`, the composite z-score was found to be 1.02. On the same count and under the same terms, as for `C=C1C(=O)C=C2CN(C(=O)c3ccccc3)[C@@](Cc3ccc(OC)cc3)(C(=O)OC)[C@@H]12`, the figure is 1.29. The same measure, in the same setting: as for `COC(=O)[C@@]1(Cc2ccc(F)cc2)[C@H]2c3cc(C(=O)N4CCCC4)n(CCc4ccccn4)c3C[C@H]2CN1C(=O)c1ccccc1`, the figure is -0.227.
